In PubChem BioAssay AID2535 (National Center for Advancing Translational Sciences (NCATS), 2010):

biological target: Pyruvate kinase PKLR (Homo sapiens) (UniProt P30613); test: Secondary Concentration-Response Assay for Activators of Human Liver Pyruvate Kinase: for Probe SAR; details: purified hPK-L, ATP production, Kinase-Glo luminescence; series mostly up to 58.3 µM; activity change, positive = activation: at the top concentration;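 also: 0% = uninhibited enzyme wells on each plate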
Summary of the method: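 Purified human liver pyruvate kinase (0.1 nM) incubated 1 h at room temperature with compound, 0.5 mM PEP and 0.1 mM ADP in imidazole buffer pH 7.2; ATP formed read by Kinase-Glo luminescence, normalized to uninhibited wells.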

Pyruvate kinase PKLR (Homo sapiens), sequence (P30613 whole entry, looked up): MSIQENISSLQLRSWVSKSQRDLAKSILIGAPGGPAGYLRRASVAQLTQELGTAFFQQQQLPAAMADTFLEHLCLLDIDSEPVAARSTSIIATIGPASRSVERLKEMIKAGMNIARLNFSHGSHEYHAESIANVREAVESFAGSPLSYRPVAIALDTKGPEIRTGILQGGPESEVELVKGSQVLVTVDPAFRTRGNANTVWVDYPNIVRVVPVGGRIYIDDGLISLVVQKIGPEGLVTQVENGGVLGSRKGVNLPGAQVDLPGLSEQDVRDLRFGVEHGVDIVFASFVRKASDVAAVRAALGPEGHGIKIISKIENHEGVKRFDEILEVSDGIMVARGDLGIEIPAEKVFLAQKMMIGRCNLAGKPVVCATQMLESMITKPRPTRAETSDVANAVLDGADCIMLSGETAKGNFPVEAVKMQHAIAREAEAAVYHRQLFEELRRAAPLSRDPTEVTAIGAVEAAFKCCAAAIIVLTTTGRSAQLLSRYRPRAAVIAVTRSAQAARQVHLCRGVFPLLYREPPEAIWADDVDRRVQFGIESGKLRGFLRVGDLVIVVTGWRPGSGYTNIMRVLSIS

Activity change, positive = activation, inactive:
Cc1ccc(NS(=O)(=O)c2ccc3c(c2)CCN(C(=O)C(F)(F)F)C3)cc1C 4.85%
Cc1ccc(NS(=O)(=O)c2cccc(C(=O)O)c2)cc1C 3.56%
Cc1ccc2nc(-c3ccc(C)o3)c(Nc3ccc(F)cc3)n2c1 -1.65%
Cc1ccc(-c2nc3ccccn3c2Nc2ccccc2C)o1 3.52%
Cc1ccc(NS(=O)(=O)c2cc3c(cc2N2CCCCC2)NC(=O)CC3)cc1C -2.91%
CC(=O)Nc1ccc(S(=O)(=O)Nc2ccc(C)c(C)c2)cc1 10%
Cc1ccc(NS(=O)(=O)c2ccc3c(c2)CCC(=O)N3)cc1F 11.7%
O=C1c2ccccc2C(=O)N1c1nccs1 6.46%
Cc1ccc(Nc2c(-c3ccc(C)o3)nc3cccc(C)n23)cc1 4.33%
O=C1CCc2cc(S(=O)(=O)Nc3ccc(Cl)c(Cl)c3)c(F)cc2N1 17%
Cc1cc(N2C(=O)c3ccccc3C2=O)no1 -9.96%
Cc1ccc(NS(=O)(=O)c2ccc(-c3ccccc3)cc2)cc1C 10.8%
O=S1(=O)N=C(Oc2cccc(Cl)c2)c2ccccc21 -11.2%
Cc1ccc(N(C)S(=O)(=O)c2ccc3c(c2)CCC(=O)N3)cc1C 6.37%
